# Data taken from PubChem BioAssay.
# The source made the active and inactive calls.
# Key:
# [1] = small molecules captured by biotinylated probe aFSTL3 – biochemical, small-molecule microarray, fluorescence 635/667, stem cell growth factor project, primary screen (AID 1064); details: higher = more signal;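 note: measures binding of the biotinylated anti-FSTL3 antibody to printed compounds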
# [2] = binders from COS7 lysate, DM2A8 probe, primary screen, torsin A project, cell lysate, small-molecule microarray, fluorescence 635/667 (AID 1065); details: higher = more signal, COS7 lysate expressing mutant human TOR1A
# [3] = small molecules captured by biotinylated probe aFGF2 – biochemical, small-molecule microarray, fluorescence 635/667, stem cell growth factor project, primary screen (AID 1067); details: higher = more signal;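 note: measures binding of biotinylated aFGF2 protein to printed compounds on slides; z-score merges feature fluorescence and signal-to-noise across triplicate slides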
# [4] = small molecules captured by biotinylated probe aFGF10 – biochemical, small-molecule microarray, fluorescence 635/667, stem cell growth factor project, primary screen (AID 1071); details: higher = more signal;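 note: score merges 667 nm spot intensity and signal to noise from triplicate slides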
# [5] = target: Neurogenic locus notch homolog protein 2 (Homo sapiens) (UniProt Q04721); test: small molecules binding Notch2 protein – biochemical, small-molecule microarray, 635 nm fluorescence, stem cell growth factors, primary screen (AID 1073); details: higher = more signal
# [6] = target: Pro-neuregulin-1, membrane-bound isoform (Homo sapiens) (UniProt Q02297); test: small molecules binding neuregulin-1 protein – biochemical, small-molecule microarray, fluorescence 635/667, psychiatric disease protein project, primary screen (AID 1075); details: NRG1 binding, 635 nm fluorescence, higher = more signal;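 note: score combines 667 nm spot fluorescence with signal to noise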
# [7] = tested on: Neuregulin-1 EGF-like domain; test: small molecules binding NRG1 EGF domain – biochemical, small-molecule microarray, 635 nm fluorescence, primary screen (AID 1081); details: higher = more signal;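 note: binding of the protein to compounds printed on small-molecule microarray slides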
# [8] = FRG1 expression reporter modulators in myotubes – cell-based, C2C12 myotubes, firefly/Renilla luciferase, luminescence, FRG1 inhibition for FSHD, primary screen (AID 1084); details: FRG1 promoter luciferase, higher = more signal, called active from +8 up or from −8 down
# [9] = small molecules captured by biotinylated probe aFST – biochemical, small-molecule microarray, fluorescence 635/667, stem cell growth factor project, primary screen (AID 1086); details: higher = more signal;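 note: score merges 667 nm fluorescence with signal-to-noise of each printed compound spot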
# [10] = binders of probe aHhip on microarray, primary screen, stem cell growth factor project, biochemical, small-molecule microarray, fluorescence 635/667 (AID 1087); details: higher = more signal;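 note: score merges spot fluorescence at 667nm with spot signal to noise ratio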
# [11] = tested on: PRMT1 (protein arginine N-methyltransferase 1); test: small molecules binding arginine methyltransferase PRMT1 – biochemical, small-molecule microarray, 635 nm fluorescence, primary screen (AID 1088); details: higher = more signal;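 note: binding of Prmt1 protein to compounds spotted on small-molecule microarray slides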
# [12] = growth effects on S. cerevisiae YJM789 – YJM789 clinical isolate, OD600, 24 h, basal, primary screen (AID 1089); details: higher = more signal, called active from +8 up or from −8 down;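 note: growth of clinical yeast isolate S. cerevisiae YJM 789 seeded 1000 cells per well; test concentration not given here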
# [13] = S. pombe growth modifiers, basal conditions – strain 972, OD600, 24 h, no modulator, primary screen (AID 1090);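 note: basal condition with compound alone and no growth modifier present; test concentration not given here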; details: S. pombe 972 growth, higher = more signal, called active from +8 up or from −8 down
# [14] = budding yeast growth modifiers under rapamycin – strain BY4716, OD600, 96 h, primary screen (AID 1091); note: test concentration not given here; details: S. cerevisiae BY4716 + rapamycin, higher = more signal, called active from +8 up or from −8 down
# [15] = target: Torsin-1A-interacting protein 2 (Homo sapiens) (UniProt Q8NFQ8); test: small molecules binding lysate-expressed LULL1 – cell lysate, human LULL1 lysate, 635/667 nm fluorescence, primary screen (AID 1092); details: small-molecule microarray, hLULL1 lysate binding, 635 nm fluorescence; higher = more signal;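 note: probe is lysate of COS7 cells overexpressing human LULL1; score merges per-feature 667 nm fluorescence with signal-to-noise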
# [16] = optical density change of DRC41 E. coli – strain DRC41, OD650, 24 h, E. coli filamentation project, primary screen (AID 1093);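 note: MC1000 strain lacking acrAB efflux and sulA so SOS filamentation is blocked; test concentration not given here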; details: E. coli DRC41 growth, higher = more signal, called active from +8 up or from −8 down
# [17] = probe aLefty2 binding to arrayed compounds – biochemical, biotinylated probe, 635/667 nm fluorescence, primary screen (AID 1094); details: small-molecule microarray, higher = more signal;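 note: score merges spot fluorescence near 667 nm with spot signal-to-noise ratio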
# [18] = tested on: Noggin (protein binding on small-molecule microarray); test: small molecules binding Noggin protein – biochemical, 635/667 nm fluorescence, primary screen (AID 1095); details: 635 nm fluorescence, higher = more signal;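 note: score merges 667 nm feature fluorescence with signal to noise over triplicate slides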
# [19] = target: Neurogenic locus notch homolog protein 3 (Homo sapiens) (UniProt Q9UM47); test: small molecules binding NOTCH3 protein – biochemical, 635/667 nm fluorescence, primary screen (AID 1096); details: small-molecule microarray, 635 nm fluorescence, higher = more signal
# [20] = probe aEGFR binding to arrayed compounds – biochemical, biotinylated probe, 635/667 nm fluorescence, primary screen (AID 1097); details: small-molecule microarray, higher = more signal;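 note: probe is a biotinylated anti-EGFR antibody binding compounds printed on slides; score combines fluorescence near 667 nm and signal to noise of each spot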
# Sequence of Neurogenic locus notch homolog protein 3 (Homo sapiens) (Q9UM47 whole entry, looked up): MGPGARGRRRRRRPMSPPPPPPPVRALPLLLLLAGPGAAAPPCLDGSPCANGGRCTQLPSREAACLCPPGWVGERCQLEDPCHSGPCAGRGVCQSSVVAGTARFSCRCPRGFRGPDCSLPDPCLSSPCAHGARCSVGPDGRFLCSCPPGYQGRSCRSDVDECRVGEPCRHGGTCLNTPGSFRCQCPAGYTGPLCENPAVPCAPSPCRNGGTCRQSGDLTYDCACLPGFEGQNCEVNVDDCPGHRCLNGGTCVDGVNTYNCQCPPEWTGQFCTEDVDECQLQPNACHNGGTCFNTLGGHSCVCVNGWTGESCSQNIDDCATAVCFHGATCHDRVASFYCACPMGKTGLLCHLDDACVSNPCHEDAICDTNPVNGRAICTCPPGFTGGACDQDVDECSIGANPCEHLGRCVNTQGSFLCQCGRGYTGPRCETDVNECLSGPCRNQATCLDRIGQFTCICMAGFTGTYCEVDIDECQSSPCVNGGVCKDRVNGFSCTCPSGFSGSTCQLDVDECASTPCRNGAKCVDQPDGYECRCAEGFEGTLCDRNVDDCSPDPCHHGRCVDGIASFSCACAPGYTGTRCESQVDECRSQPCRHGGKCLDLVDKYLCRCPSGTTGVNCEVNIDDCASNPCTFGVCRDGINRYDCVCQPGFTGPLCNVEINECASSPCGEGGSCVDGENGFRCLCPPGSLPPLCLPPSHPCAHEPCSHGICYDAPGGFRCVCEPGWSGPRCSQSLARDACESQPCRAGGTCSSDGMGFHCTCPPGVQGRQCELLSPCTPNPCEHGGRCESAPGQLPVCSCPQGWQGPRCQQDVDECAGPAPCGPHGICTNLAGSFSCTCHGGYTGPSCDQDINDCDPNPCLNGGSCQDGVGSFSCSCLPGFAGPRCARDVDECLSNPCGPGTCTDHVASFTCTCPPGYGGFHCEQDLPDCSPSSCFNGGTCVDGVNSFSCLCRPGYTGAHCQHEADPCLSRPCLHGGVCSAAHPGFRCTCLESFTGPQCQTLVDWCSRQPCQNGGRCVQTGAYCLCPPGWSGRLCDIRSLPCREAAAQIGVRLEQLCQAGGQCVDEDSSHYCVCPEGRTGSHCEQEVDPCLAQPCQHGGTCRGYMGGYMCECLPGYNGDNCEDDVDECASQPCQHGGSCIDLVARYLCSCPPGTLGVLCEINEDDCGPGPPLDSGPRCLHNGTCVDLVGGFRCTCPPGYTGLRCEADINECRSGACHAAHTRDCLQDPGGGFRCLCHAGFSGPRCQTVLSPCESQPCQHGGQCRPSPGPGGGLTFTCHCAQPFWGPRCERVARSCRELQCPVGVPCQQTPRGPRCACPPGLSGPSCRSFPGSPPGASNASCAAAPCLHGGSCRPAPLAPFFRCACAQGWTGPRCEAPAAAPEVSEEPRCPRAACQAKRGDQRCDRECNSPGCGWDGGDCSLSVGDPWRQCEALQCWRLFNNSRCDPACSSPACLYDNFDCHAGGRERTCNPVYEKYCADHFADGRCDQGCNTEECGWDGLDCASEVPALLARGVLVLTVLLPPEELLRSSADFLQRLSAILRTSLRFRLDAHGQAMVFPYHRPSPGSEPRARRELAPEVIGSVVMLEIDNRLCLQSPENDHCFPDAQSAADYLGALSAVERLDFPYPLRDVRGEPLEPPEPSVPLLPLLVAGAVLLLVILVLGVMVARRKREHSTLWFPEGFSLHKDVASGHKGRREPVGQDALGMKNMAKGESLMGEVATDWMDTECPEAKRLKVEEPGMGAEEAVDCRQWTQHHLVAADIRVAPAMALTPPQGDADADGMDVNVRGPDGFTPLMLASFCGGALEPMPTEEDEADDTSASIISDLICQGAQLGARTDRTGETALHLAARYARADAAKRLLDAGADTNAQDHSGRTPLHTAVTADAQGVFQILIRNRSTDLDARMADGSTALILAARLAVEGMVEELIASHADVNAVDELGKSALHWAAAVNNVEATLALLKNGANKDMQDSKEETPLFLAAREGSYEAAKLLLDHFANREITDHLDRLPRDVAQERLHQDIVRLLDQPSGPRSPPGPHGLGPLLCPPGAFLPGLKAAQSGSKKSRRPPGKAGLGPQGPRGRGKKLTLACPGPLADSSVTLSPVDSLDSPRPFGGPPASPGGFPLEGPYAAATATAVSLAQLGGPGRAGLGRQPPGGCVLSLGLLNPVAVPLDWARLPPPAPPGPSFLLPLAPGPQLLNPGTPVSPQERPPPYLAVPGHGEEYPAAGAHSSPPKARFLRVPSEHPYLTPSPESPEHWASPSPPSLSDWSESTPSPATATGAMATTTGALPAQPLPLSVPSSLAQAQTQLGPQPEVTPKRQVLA
# Sequence of Torsin-1A-interacting protein 2 (Homo sapiens) (Q8NFQ8 whole entry, looked up): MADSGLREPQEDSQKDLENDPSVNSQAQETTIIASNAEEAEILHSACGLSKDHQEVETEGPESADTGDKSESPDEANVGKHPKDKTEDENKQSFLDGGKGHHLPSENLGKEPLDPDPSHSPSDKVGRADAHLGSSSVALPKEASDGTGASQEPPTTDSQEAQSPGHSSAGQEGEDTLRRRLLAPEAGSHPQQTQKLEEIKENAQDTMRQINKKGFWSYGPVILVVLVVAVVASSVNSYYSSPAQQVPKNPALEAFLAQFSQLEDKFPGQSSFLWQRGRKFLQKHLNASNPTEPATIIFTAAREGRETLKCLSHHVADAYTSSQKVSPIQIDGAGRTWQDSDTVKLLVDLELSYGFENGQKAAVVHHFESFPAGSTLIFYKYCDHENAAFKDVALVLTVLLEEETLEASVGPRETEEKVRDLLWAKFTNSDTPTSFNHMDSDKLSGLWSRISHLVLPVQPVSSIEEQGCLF
# Sequence of Pro-neuregulin-1, membrane-bound isoform (Homo sapiens) (Q02297 whole entry, looked up, the tested form may be a part, canonical isoform): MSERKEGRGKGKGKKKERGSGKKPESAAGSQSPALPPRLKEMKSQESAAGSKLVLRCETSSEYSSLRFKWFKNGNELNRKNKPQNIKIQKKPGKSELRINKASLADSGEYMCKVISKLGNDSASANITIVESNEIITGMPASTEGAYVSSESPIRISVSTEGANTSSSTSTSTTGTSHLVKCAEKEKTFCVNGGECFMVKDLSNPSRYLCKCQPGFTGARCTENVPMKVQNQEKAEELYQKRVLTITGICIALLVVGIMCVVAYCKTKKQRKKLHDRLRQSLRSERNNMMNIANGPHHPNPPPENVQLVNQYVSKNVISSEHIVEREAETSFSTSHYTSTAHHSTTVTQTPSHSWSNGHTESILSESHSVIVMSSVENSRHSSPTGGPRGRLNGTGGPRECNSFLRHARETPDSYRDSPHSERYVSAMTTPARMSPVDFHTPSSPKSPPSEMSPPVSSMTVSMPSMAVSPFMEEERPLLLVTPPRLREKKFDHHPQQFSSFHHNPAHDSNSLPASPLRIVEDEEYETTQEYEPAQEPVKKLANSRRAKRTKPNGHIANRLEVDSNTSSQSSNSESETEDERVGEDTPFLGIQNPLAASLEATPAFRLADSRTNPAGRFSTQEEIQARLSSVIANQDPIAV
Compound,composite z-score [1],composite z-score [2],composite z-score [3],composite z-score [4],composite z-score [5],composite z-score [6],composite z-score [7],z-score [8],composite z-score [9],composite z-score [10],composite z-score [11],z-score [12],z-score [13],z-score [14],composite z-score [15],z-score [16],composite z-score [17],composite z-score [18],composite z-score [19],composite z-score [20]
CC(=O)n1cc(C(O)C2C=CC3C(=O)N(Cc4ccccc4)C(=O)C3N2n2cnnc2)c2ccccc21 (stereo not given),-0.317,0.47,-0.0218,-0.0821,0.145,-0.0307,0.351,0.186 (inactive),0.426,-0.268,0.77,-0.423 (inactive),0.552 (inactive),0.192 (inactive),1.23,-0.901 (inactive),-0.0858,-0.415,0.193,0.728
COC(=O)c1c(CC[C@@H](CO)NC(=O)N[C@H](Cn2cc(-c3ccccc3C)nn2)C(C)C)oc(C(C)=O)c1C(=O)OC,-0.157,-1.08,-0.129,0.415,-1.18,0.638,0.309,0.87 (inactive),-0.205,0.145,-0.469,-0.147 (inactive),-0.644 (inactive),0.467 (inactive),-0.351,0.537 (inactive),-0.29,-0.0001,-0.465,-0.218
O=C1C[C@]2(c3ccc([N+](=O)[O-])cc3)C(=O)N(Cc3ccccc3)c3cc(CO)ccc3[C@H]2N1CC12CC3CC(CC(C3)C1)C2,0.0993,-0.728,0.0018,-0.817,-0.746,-0.468,-0.851,-0.0424 (inactive),0.0779,-0.369,-0.404,-0.251 (inactive),0.418 (inactive),-1.23 (inactive),0.258,0.64 (inactive),-0.477,-1.43,-1.94,0.0645
O=C(CS)NCCCCCCNC(=O)[C@H]1C[C@H]2C(=O)N[C@@H](Cc3ccccc3)C(=O)N2[C@H]1c1cccc(OCCO)c1,-0.165,0.605,0.0465,1.16,1.56,1.36,1.41,0.328 (inactive),0.928,-0.145,1.54,0.646 (inactive),0.311 (inactive),1.15 (inactive),2.81,-0.23 (inactive),0.118,1.6,1.02,0.14
COCCOC(=O)N1C(=O)[C@@]2(c3cc(C#CC4(O)CCCCCC4)ccc31)[C@H](C(N)=O)[C@H]1C(=O)O[C@H](c3ccccc3)[C@H](c3ccccc3)N1[C@@H]2c1ccc(O)cc1,-0.353,0.516,-0.0494,0.544,0.618,0.446,1.28,0.116 (inactive),0.33,0.192,1.55,0.121 (inactive),0.182 (inactive),0.523 (inactive),2.41,-0.426 (inactive),-0.0009,1.53,1.12,-0.0418
C=C(/C(=C/C[C@@H](OC(=O)c1ccncc1)c1ccccc1OCCO)c1cc(C(=O)OC)ccc1OC)C(C)C,-0.259,0.584,-0.0352,0.533,0.311,0.878,1.1,-1.31 (inactive),0.586,0.0854,1.56,0.381 (inactive),-0.633 (inactive),-0.338 (inactive),3.07,0.616 (inactive),-0.0155,0.88,1.01,-0.0353
CC(=O)N1Cc2ccccc2C[C@]2(N=C(c3ccc(OCCCO)cc3)O[C@@H]2c2ccccc2)C1=O,0.864,0.688,0.0512,0.458,0.875,1.04,1.34,-2.24 (inactive),0.33,-0.238,1.55,0.369 (inactive),-2.91 (inactive),13.6 (active),3.07,1.52 (inactive),0.0081,0.648,1.07,0.0557
C#CCNC(=O)[C@H](Cc1ccccc1)NC(=O)[C@@H](N=[N+]=[N-])C(C)C,-0.57,-0.003,-0.0894,0.334,1.04,0.452,1.08,0.171 (inactive),0.16,-0.409,0.911,-0.611 (inactive),0.139 (inactive),-0.229 (inactive),1.57,0.35 (inactive),-0.116,0.434,0.5,-0.071
CC(C)N1C(=O)[C@@]2(c3ccc([N+](=O)[O-])cc3)CC(=O)N(C3CCCCC3)[C@@H]2c2ccc(CO)cc21,-0.437,0.0633,-0.151,-0.0689,-0.465,-0.299,0.209,1.25 (inactive),-0.293,-0.118,1.27,-1.78 (inactive),0.353 (inactive),-2.19 (inactive),0.198,-1.43 (inactive),-0.103,0.622,-0.509,-0.0565
